Results from PubChem BioAssay AID504796 (The Scripps Research Institute Molecular Screening Center, 2011).
The list shows a part of the results. Unmarked numbers belong to inactive results. The source made the active and inactive calls. No stated cut-off is given here; in the data, active means activation above about 20%; inactive means the rest.

Assay: fluorescence polarization artefacts, biochemical, artefact control for PKA-R2B activator project (AID 504796);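 further: Cy5 labelled IP20 peptide probe with compound but no PKA protein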
Details: FP artifact counterscreen, at 11.4 µM, stronger effect = higher value

Structure (SMILES) | activation
N#Cc1ccccc1CN1C(=O)S/C(=C/c2cccn2-c2cccc(C(=O)O)c2)C1=O | 19.3% (active)
CC(C)(C)c1nnc(N/N=C/c2ccc(O)cc2)n(N)c1=O | 1.05%
CC(C)(C)c1ccc(C(=O)N2CCC(C(=O)N3CCCCC3)CC2)cc1 | 4.67%
COc1cccc(Nc2nnc(SCC(=O)N3CC(C)OC(C)C3)s2)c1 (stereo not drawn) | 1.43%
O=C(CCCN1C(=O)c2cccc3cccc(c23)C1=O)N1CCN(Cc2ccc3c(c2)OCO3)CC1 | 1.66%
O=C(CNC(=O)c1ccccc1)NCC(=O)OCC(=O)c1ccccc1 | 9.84%
COc1ccc(CC(NC(C)=O)C(=O)NC2CCN(C(=O)c3ccc(Cl)cc3)CC2)cc1 (stereo not drawn) | 3.95%
COc1ccc([N+](=O)[O-])cc1C1NN=C(c2cccc3ccccc23)S1 (stereo not drawn) | 4.38%
CCCC(=O)Nc1ncnc2c1ncn2[C@@H]1O[C@@H]2OP(=O)(O)OC[C@H]2[C@H]1OC(=O)CCC | 0.15%
COc1ccc(C/C(C)=N/NC(=O)c2ccncc2)cc1 | 1.96%
O=C(CN(C(=O)CCC(=O)Nc1nccs1)c1ccc(F)cc1)NCc1ccc2c(c1)OCO2 | -1.45%
O=S(=O)(NCCNS(=O)(=O)c1ccccc1)c1ccccc1 | 4.68%
O=C(O)C1=C(C(=O)O)C2CCC1C2 | 5.92%
